Source: PubChem BioAssay
F-actin modifier – modifiers of F-actin cytoskeleton organization, primary screen, imaging, HUVEC, phalloidin staining, high-content imaging; inhibition, % at 2 µM; HUVEC TNFa F-actin phalloidin imaging; AID 836, 2007; 91,000 compounds, 0.18% hits;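 active means inhibition above the batch mean plus 3 SD and confirmed as a hit by visual image inspection, cut at about 30% in these data, passing the limit was not always enough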
CYP2C19 inhib – blockers of cytochrome P450 2C19 activity – biochemical, luminescence, ADME assay, primary screen; CYP2C19 Supersomes, luciferin-H EGE luminescence, 30 min; inhibition, % at 5 µM; AID 778, 2007; 96,000 compounds, 21% hits;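 active means CYP2C19 inhibition above a set limit at 5 µM in the primary screen, cut at about 50% in these data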
Target sequence (P33261 whole entry, looked up): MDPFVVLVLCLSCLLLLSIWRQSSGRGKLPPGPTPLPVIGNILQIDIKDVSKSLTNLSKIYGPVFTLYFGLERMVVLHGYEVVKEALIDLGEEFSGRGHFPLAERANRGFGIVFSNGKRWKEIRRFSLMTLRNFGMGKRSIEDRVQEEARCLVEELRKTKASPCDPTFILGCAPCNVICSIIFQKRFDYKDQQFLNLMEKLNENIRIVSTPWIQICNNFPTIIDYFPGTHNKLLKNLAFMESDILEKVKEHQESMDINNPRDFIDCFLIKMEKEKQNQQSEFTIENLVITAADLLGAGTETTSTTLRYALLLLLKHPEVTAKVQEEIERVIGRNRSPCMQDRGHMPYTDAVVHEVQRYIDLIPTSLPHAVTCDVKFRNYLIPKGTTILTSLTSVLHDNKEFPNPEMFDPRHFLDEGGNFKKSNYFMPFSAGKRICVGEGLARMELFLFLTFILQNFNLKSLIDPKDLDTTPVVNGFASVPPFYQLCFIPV
CYP2C19 act – human CYP2C19 activators, primary screen, biochemical, luminescence; recombinant CYP2C19, luciferin-H EGE luminescence; hits give high values; 0 = fully inhibited enzyme, 1 = untreated enzyme; activation factor at 5 µM; 96,000 tested, under 10 active;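 active means activation factor of at least 2 at 5 µM in the primary screen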
CYP2C9 inh – blockers of cytochrome P450 2C9 activity – biochemical, luminescence, ADME assay, primary screen; P11712; CYP2C9 Supersomes, luciferin-H conversion; inhibition, % at 5 µM; 96,000 compounds, 20% hits; AID 777, 2007;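 active means blocking of liver enzyme CYP2C9 beyond about 50% at 5 µM, limit read from the data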
CYP2C9 act – human CYP2C9 activators, primary screen, biochemical, luminescence. Cytochrome P450 2C9 (Homo sapiens), P11712. recombinant CYP2C9, luciferin-H conversion; hits give high values; factor 1 = untreated enzyme, 0 = blocked. activation factor at 5 µM. 96,000 compounds, 1.4% hits. AID 1024, 2008;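 active means activation factor of 2 or more for CYP2C9 at a 5 µM dose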
E-sel TNF inh – E-selectin induction blockers in HUVEC – imaging, immunofluorescence, high content, primary screen. HUVEC TNFa-induced E-selectin immunofluorescence. inhibition, % at 2 µM. 120,000 compounds, 0.71% hits;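 active means inhibition above the batch mean plus 3 SD, and confirmed as a hit on visual image review, cut at about 43% in these data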
Each line names hits and unclear results; the compound was inactive in the other large screens. In the library only some 22% were active in any assay of this set; here they are far more common.

O=C1CCCc2ccccc2N1Cc1ccc(Cl)cc1	CYP2C19 inhib 91.0, CYP2C9 inh 68.5
N#CC1=C(N)Oc2n[nH]c(-c3cccs3)c2C1c1cccnc1 (stereo not given)	CYP2C19 inhib 70.3, CYP2C9 inh 69.0
Cc1ccc(S(=O)(=O)N(CC(=O)NCCC2=CCCCC2)Cc2ccccc2)cc1	CYP2C9 inh 56.7
COc1cc(C(=O)OCCNC(=O)c2ccncc2)cc(OC)c1OC	E-sel TNF inh 61.8 (no result: F-actin modifier, CYP2C19 inhib, CYP2C19 act, CYP2C9 inh, CYP2C9 act)
CN=CC1=C(O)CC(C)(C)CC1=O	none
COc1cccc(-c2csc(NC(C)=O)n2)c1	none
O=C(NCCO)c1ccc2nc(-c3ccco3)c(-c3ccco3)nc2c1	none
O=C(CCCCCN1C(=O)c2ccccc2C1=O)NCc1ccco1	CYP2C9 inh 60.2 (no result: E-sel TNF inh)
CC(NC(=O)CSc1ncccn1)c1ccccc1 (stereo not given)	CYP2C19 inhib 78 (no result: E-sel TNF inh)
COc1ccc(-n2ccnc2SCC(=O)Nc2ccc(OC)cc2OC)cc1	CYP2C19 inhib 92
COC(=O)CNC(=O)CSc1nnc(-c2ccc(OC)cc2)n1CC(C)C	none
C/C(N)=C(/C#N)C(=O)CSc1nn(-c2ccc(Cl)cc2)c(=S)s1	none (no result: F-actin modifier, CYP2C19 inhib, CYP2C19 act, CYP2C9 inh, CYP2C9 act)
Cc1cccc(C)c1Oc1nc(-c2ccccc2)ncc1S(=O)(=O)c1ccccc1	CYP2C9 inh 85
COc1cc(SC)ccc1C(=O)N(C)Cc1ccccc1	CYP2C19 inhib 98
Cc1nn(-c2ccccc2)c(Cl)c1C1C(C#N)=C(N)Oc2c1c(C)nn2-c1ccccc1 (stereo not given)	CYP2C19 inhib 81, CYP2C9 inh 91
COC(=O)c1c(-c2cccs2)csc1NC(=O)c1cccnc1	CYP2C19 inhib 100.3, CYP2C9 inh 100.3 (no result: E-sel TNF inh)
O=C(Nc1ccccc1N1CCCC1)c1ccc([N+](=O)[O-])cc1Cl	none (no result: F-actin modifier, CYP2C19 inhib, CYP2C19 act, CYP2C9 inh, CYP2C9 act)
CCC(CC)C(=O)Nc1cc([N+](=O)[O-])ccc1Cl	none (no result: F-actin modifier, CYP2C19 inhib, CYP2C19 act, CYP2C9 inh, CYP2C9 act)
Cc1c(C)n(C(=O)CSc2nccn2C)c2ccccc12	CYP2C19 inhib 78.6
COc1ccc(OC)c(-n2c(SCC(N)=O)nnc2-c2c[nH]c3ccccc23)c1	CYP2C9 inh 58 (no result: F-actin modifier, E-sel TNF inh)
Nc1cccc(C(=O)Nc2ccco2)c1	CYP2C19 inhib 98, CYP2C9 inh 79
Cc1ccc(C(=O)N(CN2CCCC2=O)c2ccc(F)cc2)cc1C	none (no result: E-sel TNF inh)
CN1CCc2nc(NC(=O)c3cccc(OC(F)F)c3)sc2C1	none
CC(=O)Nc1cccc(NC(=O)CSc2nc(C)c(C)c(C)c2C#N)c1	CYP2C19 inhib 67
CSc1n[nH]c(NCc2ccccc2)n1	none
COc1ccccc1S(=O)Cc1ccc(C(=O)NC2CCCC2)o1 (stereo not given)	CYP2C9 inh 54.9 (no result: E-sel TNF inh)
Cc1nc2ccccc2c2c1C(=O)N(C1CCCCCCC1)C2=O	none
Cc1ccc(C(=O)NCC(=O)OCC(=O)NCCc2ccccc2)s1	none (no result: F-actin modifier, CYP2C19 inhib, CYP2C19 act, CYP2C9 inh, CYP2C9 act)
Cc1cc(C)cc(OCC(=O)N2Cc3ccccc3CC2C(=O)O)c1 (stereo not given)	none (no result: F-actin modifier, CYP2C19 inhib, CYP2C19 act, CYP2C9 inh, CYP2C9 act)
CCNC(=O)Cn1c(=O)c2c(ncn2Cc2ccccc2)n(Cc2ccccc2)c1=O	CYP2C19 inhib 89.0 (no result: E-sel TNF inh)
CC(=O)N1c2c(cc(Br)cc2S(=O)(=O)NCc2cccnc2)CC1C (stereo not given)	none (no result: F-actin modifier)
CCOc1ccccc1C(=O)N(C)Cc1cc2cc(OC)ccc2[nH]c1=O	none (no result: E-sel TNF inh)
CS(=O)(=O)N(CC(=O)NC1CCCCC1)Cc1ccc(Cl)cc1	none (no result: F-actin modifier)
O=C(NCc1ccncc1)c1cnccn1	none
COc1ccc(CC(=O)Nc2ccc(-c3cn4cccc(C)c4n3)cc2)cc1OC	none
COc1ccc(CNC(=O)C(c2ccncc2)N(C(=O)Cc2cccs2)c2ccc(C)cc2)cc1 (stereo not given)	CYP2C19 inhib 67, CYP2C9 inh 69
CCc1c(C#N)c(SCCC(=O)Nc2cccc(OC)c2)nc2c1C(=O)CC(C)(C)C2	CYP2C19 inhib 98, CYP2C9 inh 98
CN(CC(O)COc1ccc(S(=O)(=O)N2CCOCC2)cc1)C1CCCCC1 (stereo not given)	none
COc1ccc(CCC(=O)N2CCc3ccccc32)cc1	CYP2C19 inhib 60
Cc1cc(C)nc(N2CCN(c3nc(C)cc(C)n3)CC2)n1	none
CCOC(=O)c1cnc(SCC(=O)Nc2cc(OC)ccc2OC)nc1N	none
Cn1c(=O)[nH]c(=O)c2c1nc(CN1CCOCC1)n2CCCO	none
COc1cccc(CNC(=O)CCNS(=O)(=O)c2cccs2)c1	CYP2C19 inhib 90.1 (no result: F-actin modifier, E-sel TNF inh)
COC(=O)c1c(C(=O)OC)c2n(c1C)Cc1ccccc1C2	none
O=C(CN(Cc1ccccc1F)S(=O)(=O)c1ccc(Cl)cc1)NCCC1=CCCCC1	none
COCC(=O)Nc1cc(C(=O)Nc2cccc(C)c2C)ccc1Cl	CYP2C9 inh 58
CC1CCN(C(=O)CCNS(=O)(=O)c2ccccc2)CC1	CYP2C19 inhib 53.9
O=c1c2ccccc2nnn1Cc1nnc(-c2ccccc2Br)o1	CYP2C19 inhib 82
Cc1ccc(C)c(OCCCN2CCCC2)c1	none
COCCNC(=O)C1CC(=O)N(c2ccc(OC)cc2)C1c1ccc(OC)cc1 (stereo not given)	none (no result: F-actin modifier, CYP2C19 inhib, CYP2C19 act, CYP2C9 inh, CYP2C9 act)
COCc1[nH][nH]c(=O)c1C=Nc1ccc(Oc2ccccc2)cc1	CYP2C19 inhib 66
O=C(OCCN1C(=O)c2ccccc2C1=O)c1ccc(S(=O)(=O)N2CCCCCC2)cc1	CYP2C9 inh 82
CCOCCn1c(N(C)Cc2ccccc2)nc2c1c(=O)[nH]c(=O)n2C	none (no result: F-actin modifier)
Cc1cc(Nc2c(C)n(C)n(-c3ccccc3)c2=O)n2c(nc3ccccc32)c1C#N	none
CCCS(=O)(=O)c1c(S(=O)(=O)CCC)c2c(N)cccn2c1C(=O)c1ccccc1	CYP2C9 inh 75
CC1(C)CC(=O)C(CC2=C(O)CC(C)(C)CC2=O)C(=O)C1	CYP2C19 inhib 51 (no result: F-actin modifier)
Cc1cc(NC(=O)Cc2c(F)cccc2Cl)no1	none
Clc1cccc(CSc2nccn2-c2ccccc2)c1	CYP2C19 inhib 73.1
Cc1ccccc1Nc1nc(N)nc(CSc2nc3ccccc3c(=O)n2CCCO)n1	CYP2C19 inhib 90.4, CYP2C9 inh 99.0 (no result: F-actin modifier)
Cc1ccc(CCC(=O)Nc2ccc(S(N)(=O)=O)cc2)o1	none
CCC1CCC/C1=N\NC(=O)c1cc(C)[nH]n1 (stereo not given)	none
O=C(Nc1nc(-c2ccccc2)cs1)C1CCCCN1S(=O)(=O)c1ccc(Cl)cc1 (stereo not given)	CYP2C9 inh 95
Oc1c(Cl)cc(Cl)cc1C(C#Cc1ccccc1)N1CCOCC1 (stereo not given)	CYP2C9 inh 67
CC(=O)[C@H]1[C@@H]2C(=O)N(c3cccc(Cl)c3)C(=O)[C@@H]2[C@H]2c3ccccc3C=CN21	none
COc1ccc(OCC(=O)NNc2c3ccccc3nc3ccccc23)cc1	CYP2C9 act 2.3
CCSc1nc2ccccc2n1Cc1cccc([N+](=O)[O-])c1	none
CCC(=O)Nc1sc2c(c1C#N)CC(C)(CC)OC2 (stereo not given)	CYP2C19 inhib 51
Cn1c(C(=O)O)c(CC(=O)NCc2cccnc2)c2ccccc21	CYP2C9 inh 63
